Assay results: PubChem BioAssay AID623970 (The Scripps Research Institute Molecular Screening Center, 2012)
Several values for one entry are separate records, joined by “and”; a condition that tells them apart may be missing. Identical values can stand only once. The source holds several records for some structures; these can differ, active in one and inactive in another. Activity calls are given as the source filed them. Cut-off read from the data, not from the text of the source: active = IC50 below about 90 µM; inactive = the rest.

Assay: DNA binding via SYBR dye displacement, late-stage follow-up, artefact control for HCV NS3 helicase inhibitor project, biochemical, fluorescence (AID 623970)

Row | Structure (SMILES) | IC50
1 | NS(=O)(=O)c1ccc2nc(NC(=O)c3ccc4ncsc4c3)sc2c1 | > 100 µM (inactive)
2 | Cc1ccc2nc(-c3ccc4nc(-c5ccc(NC(=O)c6ccc7ncoc7c6)cc5)sc4c3)sc2c1S(=O)(=O)O | 46 µM (active)
3 | Cc1ccc2nc(-c3ccc4nc(-c5ccc(NC(=O)c6ccc(C(F)(F)F)cc6)cc5)sc4c3)sc2c1S(=O)(=O)O | 29 µM (active)
4 | Cc1ccc2nc(-c3ccc(NC(=O)c4ccc(C(F)(F)F)cc4)cc3)sc2c1S(=O)(=O)O | > 100 µM (inactive)
5 | Cc1ccc2nc(-c3ccc4nc(-c5ccc(NC(=O)c6ccc(C(F)(F)F)c(F)c6)cc5)sc4c3)sc2c1S(=O)(=O)O | 28 µM (active)
6 | CCN(CC)c1ccc(-c2nc3ccc(-c4nc5ccc(C)c(S(=O)(=O)O)c5s4)cc3s2)cc1 | 26 µM (active)
7 | COc1ccc(C(=O)Nc2ccc(-c3nc4ccc(-c5nc6ccc(C)c(S(=O)(=O)O)c6s5)cc4s3)cc2)cc1 | > 100 µM (inactive)
8 | Cc1ccc2nc(-c3ccc(NC(=O)c4ccc(NC(=O)c5ccc(NC(=O)OCC6c7ccccc7-c7ccccc76)cc5)cc4)cc3)sc2c1S(=O)(=O)O | > 100 µM (inactive)
9 | CCN(CC)c1ccc(-c2nc3ccc(C)c(S(=O)(=O)O)c3s2)cc1 | > 100 µM (inactive)
10 | Cc1ccc2nc(-c3ccc4nc(-c5ccc(NC(=O)c6ccc(F)cc6)cc5)sc4c3)sc2c1S(=O)(=O)O | > 100 µM (inactive)
11 | Cc1ccc2nc(-c3ccc4nc(-c5ccc(NC(=O)c6c(F)cccc6C(F)(F)F)cc5)sc4c3)sc2c1S(=O)(=O)O | 64 µM (active)
12 | Cc1cc2sc(-c3ccc4nc(-c5ccc(N)cc5)sc4c3)nc2cc1S(=O)(=O)O | 32 µM (active)
13 | Cc1ccc2nc(-c3ccc4nc(-c5ccc(NS(=O)(=O)c6ccc(C(F)(F)F)cc6)cc5)sc4c3)sc2c1S(=O)(=O)O | 82 µM (active)
14 | Cc1ccc2nc(-c3ccc4nc(-c5ccc(N(C)C(=O)c6ccc7ccccc7c6)cc5)sc4c3)sc2c1S(=O)(=O)O | > 100 µM (inactive)
15 | Cc1ccc2nc(-c3ccc4nc(-c5ccc(NC(=O)Nc6ccc(Cl)cc6)cc5)sc4c3)sc2c1S(=O)(=O)O | 8 µM (active)
16 | Cc1ccc2nc(-c3ccc4nc(-c5ccc(NC(=O)c6ccccc6)cc5)sc4c3)sc2c1S(=O)(=O)O | > 100 µM (inactive)
17 | Cc1ccc2nc(-c3ccc4nc(-c5ccc(NC(=O)c6cccc(C(F)(F)F)c6)cc5)sc4c3)sc2c1S(=O)(=O)O | > 100 µM (inactive)

Row | Structure (SMILES) | IC50
18 | COC(=O)c1ccc(C(=O)Nc2ccc(-c3nc4ccc(-c5nc6ccc(C)c(S(=O)(=O)O)c6s5)cc4s3)cc2)cc1 | > 100 µM (inactive)
19 | Cc1ccc2nc(-c3ccc4nc(-c5ccc(NC(=O)c6ccccc6C(F)(F)F)cc5)sc4c3)sc2c1S(=O)(=O)O | > 100 µM (inactive)
20 | Cc1ccc2nc(-c3ccc4nc(-c5ccc(NC(=O)c6ccc(N)cc6)cc5)sc4c3)sc2c1S(=O)(=O)O | 55 µM (active)
21 | Cc1ccc2nc(-c3ccc4nc(-c5ccc6nc(-c7ccc8nc(-c9ccc(N)cc9)sc8c7)sc6c5)sc4c3)sc2c1S(=O)(=O)O | 14 µM (active)
22 | Cc1ccc2nc(-c3ccc4nc(-c5ccc(NC(=O)c6cc(C(F)(F)F)ccc6F)cc5)sc4c3)sc2c1S(=O)(=O)O | > 100 µM (inactive)
23 | Cc1ccc2nc(-c3ccc4nc(-c5ccc(NC(=O)c6ccc(Cl)cc6)cc5)sc4c3)sc2c1S(=O)(=O)O | 31 µM (active)
24 | Cc1ccc2nc(-c3ccc4nc(-c5ccc6nc(-c7ccc(N)cc7)sc6c5)sc4c3)sc2c1S(=O)(=O)O (tested in a mixture with another compound) | 43 µM (active)
25 | Cc1ccc2nc(-c3ccc(NC(=O)c4ccc(NS(=O)(=O)c5ccccc5)cc4)cc3)sc2c1S(=O)(=O)O | > 100 µM (inactive)
26 | Cc1ccc(NC(=O)Nc2ccc(-c3nc4ccc(-c5nc6ccc(C)c(S(=O)(=O)O)c6s5)cc4s3)cc2)cc1 | 18 µM (active)
27 | CCOc1ccc2c(NNC(=O)c3cnccn3)c3c(nc2c1)CCCC3 | > 100 µM (inactive)
28 | Cc1ccc(C(=O)Nc2ccc(-c3nc4ccc(-c5nc6ccc(C)c(S(=O)(=O)O)c6s5)cc4s3)cc2)cc1 | > 100 µM (inactive)
29 | COc1ccc(NC(=O)Nc2ccc(-c3nc4ccc(-c5nc6ccc(C)c(S(=O)(=O)O)c6s5)cc4s3)cc2)cc1 | 73 µM (active)
30 | Cc1ccc2nc(-c3ccc4nc(-c5ccc(N)cc5)sc4c3)sc2c1S(=O)(=O)O | > 100 µM (inactive) and 23 µM (active)
31 | Cc1ccc2nc(-c3ccc4nc(-c5ccc(NC(=O)c6cccc(Cl)c6)cc5)sc4c3)sc2c1S(=O)(=O)O | > 100 µM (inactive)
32 | Cc1ccc2nc(-c3ccc4nc(-c5ccc(NC(=O)c6ccc(Br)cc6)cc5)sc4c3)sc2c1S(=O)(=O)O | 30 µM (active)
33 | Cc1ccc2nc(-c3ccc(NC(=O)c4ccc(NC(=O)c5ccccc5)cc4)cc3)sc2c1S(=O)(=O)O | > 100 µM (inactive)
34 | Cc1ccc2nc(-c3ccc4nc(-c5ccc(NC(=O)c6ccc(C(C)(C)C)cc6)cc5)sc4c3)sc2c1S(=O)(=O)O | 16 µM (active)
